{"source": "PubChem BioAssay AID1851", "about": "(National Center for Advancing Translational Sciences (NCATS), 2009)", "note": "About 4,000 (25%) of roughly 16,000 compounds were called active. Inconclusive results (about 26%) are left out. The list is a sample of the results. A number with no mark means an inactive call. Calls follow the shape of the dose curve; as a rule, active = well fitted curve in the direction sought with a large enough effect; inconclusive = small, poorly fitted or top-dose-only effect, or effect the other way; inactive = no such curve, though single readings can be large or run the other way. % is scaled to controls: 0 for no effect and ±100 for the full control effect."}
{"biological_target": "Cytochrome P450 2C9 (Homo sapiens) (UniProt P11712)", "sequence (P11712 whole entry, looked up)": "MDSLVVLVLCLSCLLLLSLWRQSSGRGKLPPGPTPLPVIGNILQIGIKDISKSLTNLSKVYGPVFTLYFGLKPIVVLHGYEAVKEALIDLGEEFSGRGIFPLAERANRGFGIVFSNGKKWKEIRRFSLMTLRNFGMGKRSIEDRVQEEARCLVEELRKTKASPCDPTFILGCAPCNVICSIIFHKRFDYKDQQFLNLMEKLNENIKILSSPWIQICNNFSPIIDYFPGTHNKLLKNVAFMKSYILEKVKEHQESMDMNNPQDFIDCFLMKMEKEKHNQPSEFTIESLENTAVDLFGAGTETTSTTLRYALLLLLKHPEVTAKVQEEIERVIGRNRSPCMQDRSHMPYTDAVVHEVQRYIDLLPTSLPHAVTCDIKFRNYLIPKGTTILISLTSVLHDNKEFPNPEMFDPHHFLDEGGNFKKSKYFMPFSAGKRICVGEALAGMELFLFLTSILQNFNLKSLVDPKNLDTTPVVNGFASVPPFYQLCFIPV", "assay": "Cytochrome panel assay with activity outcomes", "conditions": "recombinant CYP, pro-luciferin dealkylation, luminescence, p450-cyp2c9; series mostly up to 57.1 µM; activity, negative = inhibition: at the top concentration"}
{"smiles": "CC(=O)N1CCN(S(=O)(=O)c2ccccc2)C1c1ccccc1", "note": "(stereo not given)", "activity, negative = inhibition": "-23.8%"}
{"smiles": "O=c1c(CCc2ccccc2)nc2cncnc2n1Cc1ccc(F)cc1", "AC50": "7.94 µM (active)"}
{"smiles": "O=C(NCc1n[nH]c(=S)n1-c1cccc(Cl)c1)c1ccc(S(=O)(=O)N2CCCC2)cc1", "AC50": "17.8 µM (active)"}
{"smiles": "COc1ccc(CNc2ccnc(-c3cccnc3)n2)c(OC)c1", "activity, negative = inhibition": "8.69% [at 2.29 µM]"}
{"smiles": "CCCCC1(C)NC(=O)c2c(C)sc(C(=O)OCC)c2N1", "note": "(stereo not given)", "AC50": "0.282 µM (active)"}
{"smiles": "CNC[C@@H](SC)c1ccc(O)c(O)c1", "activity, negative = inhibition": "0.961% [at 11.4 µM]"}
{"smiles": "FC(F)(F)c1nnc(-c2ccccc2)nc1Sc1ccccc1", "AC50": "7.08 µM (active)"}
{"smiles": "CCCN(CCC)C(=S)NC(=O)c1ccc(Cl)cc1Cl", "AC50": "3.55 µM (active)"}
{"smiles": "Cc1ccccc1OCCCn1c(=O)sc2ccccc21", "AC50": "5.01 µM (active)"}
{"smiles": "Cc1cnc(CNc2nc(-c3ccc(N(C)C)cc3)nc3ccccc23)cn1", "activity, negative = inhibition": "-14.7% [at 2.29 µM]"}
{"smiles": "NC(=O)c1ccc[n+](CC(=O)OCCC23CC4CC(CC(C4)C2)C3)c1", "AC50": "inactive"}
{"smiles": "O=C(CSc1nc2ccccc2c(=O)n1NC(=O)Cc1ccccc1)NCc1ccccc1Cl", "AC50": "0.398 µM (active)"}
{"smiles": "CN(CC(=O)N1CCN(c2ccccc2)CC1)S(=O)(=O)c1cnc[nH]1", "AC50": "0.0708 µM (active)"}
{"smiles": "Cc1noc(C)c1-c1nccc(N(C)Cc2ccco2)n1", "activity, negative = inhibition": "10.6% [at 2.29 µM]"}
{"smiles": "NCCCCNS(=O)(=O)c1ccc2c(Cl)cccc2c1", "AC50": "2 µM (active)"}
{"smiles": "O=C(NCCOC(=O)c1ccc(C(=O)OCCNC(=O)c2cccnc2)s1)c1cccnc1", "AC50": "3.98 µM (active)"}
{"smiles": "N#CC(C#N)=NNc1ccc2cn[nH]c2c1", "AC50": "2.51 µM (active)"}
{"smiles": "COC(=O)Nc1ccc2[nH]cc(CCNC(C)=O)c2c1", "activity, negative = inhibition": "-6.3%"}
{"smiles": "COc1ccc2[nH]cc(CCNc3ncnc4ccc(-c5ccc6c(c5)OCO6)cc34)c2c1", "AC50": "0.126 µM (active)"}
{"smiles": "CC(C)(CO[C@H]1C[C@H]2CC[C@@]1(C)C2(C)C)[N+](=O)[O-]", "activity, negative = inhibition": "-3.36% [at 11.4 µM]"}
{"smiles": "CC(C)(C)C(=O)NC(=C(Cl)Cl)P(=O)(O)O", "activity, negative = inhibition": "-19.5%"}
{"smiles": "COc1ccc2[nH]cc(CCNc3ncncc3-c3ccccc3CN(C)C)c2c1", "activity, negative = inhibition": "4.66% [at 2.29 µM]"}
{"smiles": "c1cnc(Nc2nc(-c3ccc4ccccc4c3)cs2)nc1", "activity, negative = inhibition": "-7.88%"}
{"smiles": "CC(C)C(=O)Cc1ccc2ccccc2n1", "activity, negative = inhibition": "7.52% [at 11.4 µM]"}
{"smiles": "Cc1ccc(OCC(=O)N2CCN(c3ccc([N+](=O)[O-])c(N4CCOCC4)c3)CC2)cc1", "AC50": "7.94 µM (active)"}
{"smiles": "CCC(C)(C)N=C(NC#N)Nc1cccnc1", "AC50": "inactive"}
{"smiles": "COc1ccc(Oc2ncc3nc(CCc4ccccc4)c(=O)n(C)c3n2)cc1", "AC50": "10 µM (active)"}
{"smiles": "CN1CCN(c2ncc3nc(-c4cccs4)c(=O)n(C[C@H]4CCCO4)c3n2)CC1", "activity, negative = inhibition": "16.1%"}
{"smiles": "Cc1nc(NS(=O)(=O)c2ccc(Br)cc2)c2c3c(sc2n1)CCC3", "AC50": "0.224 µM (active)"}
{"smiles": "CCOC(=O)c1c2c(n3ccccc13)C(=O)c1ccccc1C2=O", "activity, negative = inhibition": "-20.1% [at 11.4 µM]"}
{"smiles": "O=C(N/N=C1/C[C@@H](O)[C@@H](O)[C@@H]2[C@@H]3C(=O)N(Cc4ccccc4)C(=O)[C@H]3CC[C@H]12)OCc1ccccc1", "activity, negative = inhibition": "4.61% [at 11.4 µM]"}
{"smiles": "c1cncc(-c2cncnc2-n2ccnc2)c1", "activity, negative = inhibition": "8.83% [at 2.29 µM]"}
{"smiles": "Cc1ccc(C)c(NC(=O)NCc2ccc(Cl)cc2)c1", "activity, negative = inhibition": "-2.65% [at 11.4 µM]"}
{"smiles": "CCOC(=O)CCN1C(=O)[C@H]2[C@H]3[C@H](O)[C@H](O)C/C(=N/OC[C@@H](O)COCc4ccco4)[C@@H]3CC[C@@H]2C1=O", "activity, negative = inhibition": "-5.27% [at 11.4 µM]"}
{"smiles": "CC=C(/C(=C/C)c1ccc(O)cc1)c1ccc(O)cc1", "AC50": "0.794 µM (active)"}
{"smiles": "COCCCNCC(=O)c1c(N)n(Cc2ccccc2)c(=O)n(C)c1=O", "activity, negative = inhibition": "-17.7%"}
{"smiles": "CC1(C)[C@@H]2CC[C@]1(CC(=O)O)[C@H](Cl)C2", "activity, negative = inhibition": "4.29% [at 11.4 µM]"}
{"smiles": "COC(=O)[C@@]1(Cc2ccc(F)cc2)[C@H]2c3cc(C(=O)N4CCCC4)n(CCc4c[nH]c5ccccc45)c3C[C@H]2CN1C(=O)c1ccccc1", "AC50": "2.51 µM (active)"}
{"smiles": "COC(=O)c1c(-c2cc(OC)c(OC)c(OC)c2)c2ccnc(OCc3ncccn3)c2c(=O)n1Cc1ccnc(C)c1", "AC50": "12.6 µM (active)"}
{"smiles": "O=C(O)CC/C=C\\C[C@@H]1CO[C@H](c2ccccc2Cl)O[C@@H]1c1ccccc1O", "activity, negative = inhibition": "-16.7%"}
{"smiles": "Cc1cc(C(F)F)n2ncc(C(=O)NCc3ccccc3C(F)(F)F)c2n1", "activity, negative = inhibition": "-63.8%"}
{"smiles": "COC(=O)[C@H](C)[C@@H]1C[C@@]1(C)[C@@H](NC(=O)OCc1ccccc1)c1ccccc1", "AC50": "5.01 µM (active)"}
{"smiles": "CC(=O)NCCNc1ncncc1-c1ccc(N(C)C)cc1", "activity, negative = inhibition": "-1.01% [at 2.29 µM]"}
{"smiles": "COC(=O)CSc1nnc(-c2ccccc2OC)n1-c1ccc(C)cc1", "activity, negative = inhibition": "-65.9%"}
{"smiles": "O=c1c2ccccc2nc(SCc2ccccc2Cl)n1Cc1ccccc1", "AC50": "1.26 µM (active)"}
{"smiles": "O=C(Nc1ccccc1)N1CC2(CCN(C(=O)c3ccco3)CC2)C1", "activity, negative = inhibition": "8.02%"}
{"smiles": "COc1cccc(-c2cc(C(=O)N/N=C/c3ccc(OC)c(COC(C)=O)c3)c3ccccc3n2)c1", "AC50": "0.398 µM (active)"}
{"smiles": "CNC[C@H](O)[C@H](O)[C@H](O)[C@H](O)CO", "activity, negative = inhibition": "-13.8% [at 25.6 µM]"}
{"smiles": "CN(C)c1ccc(C(c2ccc(N(C)C)cc2)c2ccc([N+](=O)[O-])cc2)cc1", "activity, negative = inhibition": "-7.57% [at 11.4 µM]"}
{"smiles": "O=C(c1cnccn1)N1CCC2(CC1)CN(C(c1ccccc1)c1ccccc1)C2", "activity, negative = inhibition": "1.03%"}
{"smiles": "C[C@](N)(C(=O)O)c1ccc(-c2nn[nH]n2)cc1", "activity, negative = inhibition": "-10.9%"}
{"smiles": "O=c1/c(=C\\c2ccc(O)cc2)sc2n1C(c1ccccc1)C(c1ccccc1)=NN=2", "note": "(stereo not given)", "AC50": "3.55 µM (active)"}
{"smiles": "Cc1cnc(CNc2cc(-c3ccccc3CN(C)C)ncn2)cn1", "activity, negative = inhibition": "10.9% [at 2.29 µM]"}
{"smiles": "Cc1ccccc1-c1cncnc1NCc1cccs1", "activity, negative = inhibition": "0.654% [at 2.29 µM]"}
{"smiles": "O=c1c(-c2ccccc2)nc2cnc(N3CCOCC3)nc2n1CCc1ccccc1", "AC50": "7.94 µM (active)"}
{"smiles": "CN(CCCNC(=O)c1cccn2c(=O)c3ccccc3nc12)Cc1ccccc1", "AC50": "17.8 µM (active)"}
{"smiles": "Cc1noc(C)c1-c1cncnc1N(C)Cc1ccco1", "activity, negative = inhibition": "17.6% [at 2.29 µM]"}
{"smiles": "COc1cc2nc(N3CCN(C(=O)[C@@H]4CCCO4)CC3)nc(N)c2cc1OC", "activity, negative = inhibition": "8.56% [at 25.6 µM]"}
{"smiles": "COc1ccc(C(F)(F)F)cc1N/C=C\\c1nnnn1-c1ccccc1", "AC50": "4.47 µM (active)"}
{"smiles": "Cc1ccccc1-c1nc(NC2CC2)c2ccccc2n1", "activity, negative = inhibition": "3.04% [at 2.29 µM]"}
{"smiles": "Cc1nn(Cc2c(Cl)cccc2Cl)c(C)c1NC(=O)c1cnn2c(C(F)F)cc(-c3ccccc3)nc12", "AC50": "1.26 µM (active)"}
{"smiles": "COc1ccc(NC(=S)N2CCN(C/C=C/c3ccccc3)CC2)cc1OC", "activity, negative = inhibition": "-4.86%"}
{"smiles": "C[N+]1(CCC(=O)c2ccco2)CC2CCC(CC2)C1", "note": "(stereo not given)", "activity, negative = inhibition": "6.14% [at 11.4 µM]"}
{"smiles": "COc1cccc([C@H](O)Cn2cc(-c3ccc(CON=C(C)C)cc3)nn2)c1", "activity, negative = inhibition": "-13.3% [at 11.4 µM]"}
{"smiles": "CSc1nc(N)nc(-c2cccs2)c1C#N", "AC50": "7.08 µM (active)"}
{"smiles": "CNc1ccnc(-c2ccccc2C(F)(F)F)n1", "activity, negative = inhibition": "1.23% [at 2.29 µM]"}
{"smiles": "Cn1c(CC(=O)Nc2ccc(Cl)c(Cl)c2)nnc1SCC(=O)N1CCN(c2ccccc2)CC1", "AC50": "5.62 µM (active)"}
{"smiles": "NS(=O)(=O)c1ccc(NCc2cnc3ccccc3n2)cc1", "activity, negative = inhibition": "1.39% [at 11.4 µM]"}
{"smiles": "O=C(Nc1cccc(F)c1)N1CC[C@@]2(CCCN(C(=O)c3cnccn3)C2)C1", "activity, negative = inhibition": "1.58%"}
{"smiles": "COc1cccc2c1OC1(C)CC2/C(=C(\\C)O)C(=O)N1", "note": "(stereo not given)", "activity, negative = inhibition": "0.172%"}
{"smiles": "N#Cc1c(N2CCN(C(=O)c3ccccc3Cl)CC2)nc(-c2ccccc2)c2c1CCCC2", "AC50": "2.51 µM (active)"}
{"smiles": "O=C(Nc1ccc(F)cc1)c1cc(S(=O)(=O)N2CCCCC2)cs1", "AC50": "12.6 µM (active)"}
{"smiles": "CC1CC2(CCCCC2)N2C(=O)C(=O)c3cccc1c32", "note": "(stereo not given)", "AC50": "5.01 µM (active)"}
{"smiles": "CCOC(=O)N1CCN(C(=O)C(CC)n2nc(C)c3sc4ccccc4c3c2=O)CC1", "note": "(stereo not given)", "AC50": "3.16 µM (active)"}
{"smiles": "CS(=O)(=O)Nc1cccc(-c2cncnc2Nc2ccccc2)c1", "activity, negative = inhibition": "-11.4% [at 2.29 µM]"}
{"smiles": "Nc1nc2c(ncn2COCCO)c(=O)[nH]1", "AC50": "inactive"}
{"smiles": "CN1CCN(C2=Cc3ccccc3Oc3ccc(Cl)cc32)CC1", "activity, negative = inhibition": "-10.8%"}
{"smiles": "COc1ncc2nc(C)c(=O)n(C3CC3)c2n1", "AC50": "inactive"}
{"smiles": "Cc1n[nH]c(=S)n1/N=C/c1ccc(Br)o1", "AC50": "inactive"}
{"smiles": "CC(=O)Nc1sc2c(c1CN1CCN(C)CC1)CCCC2", "activity, negative = inhibition": "-27.7%"}
